Assay results published in PubChem BioAssay AID463173 (ICCB-Longwood Screening Facility, Harvard Medical School, 2010).
The whole screen tested about 52,000 compounds, of which about 4,300 (8.3%) were called active. The sample holds actives, similar compounds and a random draw of the others, so the mix is not that of the screen. Unmarked numbers belong to inactive results. No stated cut-off is given here; in the data, active means survival mostly below about 52% (no sharp cut-off); inactive means mostly above about 56%.

System: DeltatarO mutant
Assay: growth inhibition of S. aureus wild type versus tarO mutant, primary screen, teichoic acid synthesis inhibitors, RN4220, OD600 (AID 463173)
Conditions: OD600, 18 h, active compounds read low, screened at 18.75 µg/mL (by protocol)

Compound	survival
Cc1c(NC(=O)c2cc3ccccc3o2)cccc1-c1nc2ccccc2o1	36% (active)
CC1CCN(c2nc3c(S(=O)(=O)c4cccc(Cl)c4)nnn3c3ccsc23)CC1	81%
O=C(NCc1ccccc1Cl)c1cnc2sc(N3CCCCC3)nn2c1=O	76%
Cc1cc2[nH]c(=O)c(=O)[nH]c2cc1S(=O)(=O)Nc1ccc(OC(F)(F)F)cc1	67%
COc1ccccc1C(=O)NC(=O)Nc1ccc(-c2cc(C(F)(F)F)nn2-c2ccccc2)cc1	30% (active)
CN(C)c1ccc(/C=C/c2noc(-c3ccccc3O)n2)cc1	86%
COC(=O)C(C#N)C(c1cccnc1)c1c(C)[nH][nH]c1=O (stereo not given)	90%
Cc1cc(C)cc(NC(=O)C2CCN(S(=O)(=O)c3cccc(-c4noc(C)n4)c3)CC2)c1	-5% (active)
Cc1ccc(CSc2oc(-c3ccco3)nc2S(=O)(=O)c2ccc(C)cc2)cc1	62%
COc1ccc(/C=C/C(=O)Nc2sc(C)c(C)c2C(=O)O)cc1	60%
COc1ccc(C2C3C(=O)N(c4ccccc4)C(=O)C3ON2c2ccccc2)cc1 (stereo not given)	106%
O=S(=O)(c1ccccc1)N1CCC(n2cnc3ccccc32)CC1	78%
Cc1ccc(-n2c(SCC(=O)NC(C)(C)C)nc(O)cc2=O)cc1	107%
Cc1ccc(CN(Cc2cccn2-c2nnc(N3CCCC3=O)s2)C(=O)Nc2ccccc2Cl)cc1	104%
Cn1cc(S(=O)(=O)c2cccc(Cl)c2)c(=O)c2cc(F)c(N3CCN(c4ccccc4)CC3)cc21	6% (active)
C=CCNc1nc(Cl)nc(Cl)n1	99%
COc1ccc(S(=O)(=O)N2CCN(Cc3nc4ccc(C)cc4o3)CC2)cc1	84%
Cc1ccc(Cl)cc1N1CCN(C(=O)Cn2ncc3c4ccccc4n(C)c3c2=O)CC1	54%
Cc1ccc(C)c(C(=O)CSc2nc(-c3ccccc3)nc3c2CCCC3)c1	2% (active)
Cc1ccc(CCNC(=O)c2ccc(CS(=O)(=O)Cc3ccccc3F)o2)cc1	72%
Cc1ccc(CNS(=O)(=O)c2ccc3[nH]c4c(c3c2)CCCC4)cc1	84%
Cc1cc(OCC(=O)NC(Cc2c[nH]c3ccccc23)C(=O)O)ccc1Cl (stereo not given)	53%
O=C(NCCC1=CCCCC1)c1ccc2c(c1)N(Cc1ccccc1)C(=O)c1ccccc1S2=O (stereo not given)	70%

Compound	survival
Cc1cccc(-c2cc3nc4c(c(N5CCCC5)n3n2)CCCC4)c1	123%
COc1ccccc1N1CCN(C(CNC(=O)C(=O)NCCN(C)C)c2cccnc2)CC1 (stereo not given)	69%
COC(=O)c1ccc(NS(=O)(=O)c2ccc3[nH]c4c(c3c2)CCCCC4)cc1	91%
Cc1cccc(Cn2c(-c3ccccc3)nc3ccccc32)c1	-2% (active)
COCCCNC(=O)CSc1c2c(nc3ccc(Cl)cc13)CCCC2	68%
O=C1c2[nH]nc(-c3ccc(Br)cc3)c2C(c2cccc(O)c2)N1c1ccc(Cl)cc1 (stereo not given)	-10% (active)
COc1ccccc1C(=O)Nc1c(C(=O)N2CCN(c3ccccc3F)CC2)oc2ccccc12	92%
CCCc1ccc(S(=O)(=O)N2CCC(c3nnc(-c4cccc(C)c4)o3)CC2)cc1	75%
COc1cccc(C(c2nnnn2CCC(C)C)N2CCN(c3cccc(C)c3C)CC2)c1OC (stereo not given)	82%
Cc1ccc(NC(=O)c2ccc(CN3CC(=O)N4CCCCC4C3=O)cc2)cc1C (stereo not given)	77%
COC(=O)C(C)Oc1ccc(N2C(=O)c3ccccc3C2=O)cc1 (stereo not given)	75%
COc1cc(Cl)c(C)cc1NC(=O)CCn1cnc2onc(-c3ccc(F)cc3)c2c1=O	77%
CCCN(CCC)C(=O)CSc1c2c(nc3ccc(Cl)cc13)CCCC2	38% (active)
Cc1nn(-c2ccc(F)cc2)c(-n2cccc2)c1C(=O)NCCc1ccc(Cl)cc1	68%
CCn1c(N2CCN(C(=O)Nc3ccc(Cl)c(C(F)(F)F)c3)CC2)nc2ccccc21	0% (active)
Cc1ccc(Cl)cc1NC(=O)CC1Sc2ccccc2NC1=O (stereo not given)	93%
CCOC(=O)N1CCN(Cc2nc3cc(NC(=O)c4ccccc4Cl)ccc3n2C(C)C)CC1	70%
CCCCCOC(=O)CSc1nc2sc3c(c2c(=O)n1Cc1ccccc1)CC(C)(CC)OC3 (stereo not given)	46% (active)
CCOc1cc(-c2ccc(OC(=O)c3ccccc3Cl)c(OC)c2)cc(=O)c2c(C)oc(C)c12	69%
COc1ccc(-c2nc3ccccc3s2)cc1NC(=O)COc1ccccc1C	142%
Cc1ccc(-c2c3c(=O)n(C)c(=O)n(C)c3c3c(C(F)(F)F)nc4ccccc4n23)cc1	77%
COc1ccc(-c2csc(-c3c(N)c(C(=O)c4ccccc4)n4ccccc34)n2)cc1	77%
CCCCNC(=O)c1cnc2sc(N3CCCCCC3)nn2c1=O	79%

Compound	survival
CNC(=O)c1c(NC(=O)c2nc(SCc3ccc(C)cc3)ncc2Cl)sc2c1CCCC2	37% (active)
CC(=O)Nc1ccc(S(=O)(=O)NCC2CCC(C(=O)NCCN(CC(C)C)CC(C)C)CC2)cc1 (stereo not given)	61%
CCc1nn(CC(=O)N2CCCCC2)c(=O)c2cc3sccc3n12	65%
COc1ccccc1NC(=O)Cn1ccn(-c2cc(C)cc(C)c2)c(=O)c1=O	55%
CCOc1ccc(NC(=O)CC2C(=O)N(c3cccc(C)c3)C(=O)N2Cc2cccs2)cc1 (stereo not given)	89%
COC(=O)Cc1c(C)c2cc3c(c(C)c2oc1=O)OCN(CCc1ccc(F)cc1)C3	44%
COc1ccc(N2CCN(CCCNC(=O)c3cc(Nc4ccccc4OC)nc4ccccc34)CC2)cc1	62%
O=C(Nc1ccc2nc(SCC(=O)N3CCCC3)sc2c1)c1ccc(Br)cc1	92%
CCOC(=O)C1CCCN(C(=O)Cn2ncc3c([nH]c4ccc(C)cc43)c2=O)C1 (stereo not given)	81%
Cc1cc(C)cc(NC(=O)Cn2cc(C(=O)c3cccs3)c3ccccc32)c1	60%
CCc1ccc(NC(=O)Cn2c(=O)ccc3cc(S(=O)(=O)N4CCCC4)ccc32)cc1	144%
Cc1ccc(-n2nc(C(=O)NCc3ccc(F)cc3Cl)c3c4ccccc4n(C)c3c2=O)cc1	131%
CC(C)c1ccc(C(=O)CC2(O)C(=O)N(CCc3ccccc3)c3ccc(Cl)cc32)cc1 (stereo not given)	33% (active)
O=C(NCCCN1CCN(c2ccccc2)CC1)c1ccc2nc(Cc3ccccc3)oc2c1	92%
CCC(=O)C1=C(c2ccc(F)cc2)N(C(=O)CC)n2cnnc2S1	128%
CCCN(C(=O)Cc1c(C(=O)O)[nH]c2ccc(Cl)cc12)c1ccc(OCC)cc1	47% (active)
O=C(Nc1ccccc1)c1cc2sccc2n1Cc1ccccc1	87%
O=C(CCc1ccccc1)NN1C(=O)c2ccccc2C1=O	61%
Cc1nc2ccccn2c(=O)c1NC(=O)c1ccc(F)c(F)c1	99%
COc1ccc(-n2c(=O)c3c4c(sc3n(Cc3ccccc3C)c2=O)CCCC4)c(OC)c1	64%
CCN1C(C(=O)c2ccccc2)=C(OC(=O)COc2ccc(OC)cc2)c2ccccc2S1(=O)=O	60%
COc1ccccc1NC(=O)C1=C(C)Nc2nc(SCc3ccccc3)nn2C1c1ccccn1 (stereo not given)	65%
O=C(NC1CCCC1)C(c1ccccc1)N(C(=O)c1ccco1)C1CCCC1 (stereo not given)	79%

Compound	survival
COC(=O)COc1ccc(C2C(C(=O)OC)=C(C)NC3=C2C(=O)c2ccccc23)cc1OC (stereo not given)	29% (active)
Cc1cc(OCC(O)CN2CCN(c3cccc(Cl)c3)CC2)ccc1Cl (stereo not given)	-1% (active)
CCOC(=O)c1cccc(NC(=O)c2ccc3c(Cl)c4c(nc3c2)CCC4)c1	41% (active)
COc1ccc(C2CC(=O)c3cc(-c4nc(-c5ccc(Cl)cc5)c(C)s4)c(=O)[nH]c3C2)cc1 (stereo not given)	70% (active)
COCCNc1nc(NCc2ccccc2OC)c2cnn(C)c2n1	69%
CCOc1ccc(NC(=O)CSc2nnc(-c3ccc(OCC)cc3)o2)cc1	94%
Cc1nnc2c3ccccc3nc(Nc3ccc(F)cc3Cl)n12	83%
CC(C)Sc1ncc(Cl)c(C(=O)Nc2ccc(S(=O)(=O)N(C)c3ccccc3)cc2)n1	55%
CCOc1cc(CNC(=O)c2cc(-c3ccccc3)n[nH]2)cc(OCC)c1OCC	98%
O=c1c2sc3ccccc3c2n(Cc2ccc(F)cc2)c(=O)n1Cc1ccccc1	137%
CCOc1ccc(CCNC(=O)CCc2c(C)nc3cc(-c4ccccc4OC)nn3c2C)cc1	50% (active)
COc1cccc(-n2cc(C(=O)Nc3ccccc3C(N)=O)c3ccccc3c2=O)c1	67%
COC(=O)CN1C(=O)C(C)(C)c2cc(S(=O)(=O)Nc3ccc(Br)cc3F)ccc21	90%
CC(C)(CO)C(O)C(=O)NN (stereo not given)	84%
Cc1nc(SCC(=O)Nc2ccccc2C)cc(-c2ccccc2)n1	53%
O=C(c1ccc(Cl)cc1)n1nc(-c2ccccc2)nc1NCc1ccco1	29% (active)
Cc1ccc(NC(=O)c2ccc3c(O)c(S(=O)(=O)c4ccccc4)c(=O)[nH]c3c2)cc1Cl	78%
COC(=O)CN1C(=O)CSc2ccc(S(=O)(=O)Nc3ccc(Cl)cc3C)cc21	124%
CCOc1ccc(C(=O)CSc2nc3c(c(=O)n(C)c(=O)n3C)n2C(C)C)cc1	77%
COc1cc(OC)c(NC(=O)COc2ccccc2-c2nnc(-c3ccccc3)o2)cc1Cl	95%
CCc1ccc(CNC(=O)c2cc3c(=O)n(Cc4cccs4)ccc3nc2C)cc1	32% (active)
